# Source: PubChem BioAssay (Tox21)
# Where “and” joins values, the source holds several entries; their conditions need not be identical. Equal entries are not always repeated. Records with an inconclusive call do not appear. Where a call stands in place of a potency, no number is given. A structure can be active in one record and inactive in another. Calls of active or inactive are those of the source. Unless noted, calls come from the whole dose curve.
# Key:
# [1] = qHTS assay to identify small molecule antagonists of the sonic hedgehog signaling (Shh) pathway (AID 1259369); note: nearly all actives have a fitted effect of over 45% in size; note: potency is the fitted concentration of half-maximal effect
# How it was run: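 NIH/3T3-derived 3T3Gli1-Luc cells with stably integrated Gli1-Luc reporter were preincubated 4hr at 37 C, then given compounds in DMSO plus Shh conditioned medium and incubated 24hr. Firefly luciferase luminescence read after 30min reagent at room temperature.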
# [2] = qHTS assay to identify small molecule agonists of the estrogen receptor beta (ER-beta) signaling pathway - cell viability counter screen (AID 1259380; active = well fitted curve in the direction sought with a large enough effect in the repeat runs; an effect the other way counts as inactive or inconclusive; note: nearly all actives have a fitted effect of over 30% in size; note: potency is the fitted concentration of half-maximal effect)
# How it was run: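 ER-beta-UAS-bla HEK293T cells in medium with 2% charcoal-stripped FBS were preincubated 6 hr at 37C, dosed with compound in DMSO for 16 hr, then after the bla read, CellTiter-Glo was added for 30 min at room temperature; luminescence recorded.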
# [3] = biological target: Androgen receptor (Homo sapiens) (UniProt P10275); assay: qHTS assay to identify small molecule agonists of the androgen receptor (AR) signaling pathway in the presence of an antagonist (AID 1259381); note: nearly all actives have a fitted effect of over 15% in size; note: potency is the fitted concentration of half-maximal effect
# Androgen receptor (Homo sapiens), sequence (P10275 whole entry, looked up): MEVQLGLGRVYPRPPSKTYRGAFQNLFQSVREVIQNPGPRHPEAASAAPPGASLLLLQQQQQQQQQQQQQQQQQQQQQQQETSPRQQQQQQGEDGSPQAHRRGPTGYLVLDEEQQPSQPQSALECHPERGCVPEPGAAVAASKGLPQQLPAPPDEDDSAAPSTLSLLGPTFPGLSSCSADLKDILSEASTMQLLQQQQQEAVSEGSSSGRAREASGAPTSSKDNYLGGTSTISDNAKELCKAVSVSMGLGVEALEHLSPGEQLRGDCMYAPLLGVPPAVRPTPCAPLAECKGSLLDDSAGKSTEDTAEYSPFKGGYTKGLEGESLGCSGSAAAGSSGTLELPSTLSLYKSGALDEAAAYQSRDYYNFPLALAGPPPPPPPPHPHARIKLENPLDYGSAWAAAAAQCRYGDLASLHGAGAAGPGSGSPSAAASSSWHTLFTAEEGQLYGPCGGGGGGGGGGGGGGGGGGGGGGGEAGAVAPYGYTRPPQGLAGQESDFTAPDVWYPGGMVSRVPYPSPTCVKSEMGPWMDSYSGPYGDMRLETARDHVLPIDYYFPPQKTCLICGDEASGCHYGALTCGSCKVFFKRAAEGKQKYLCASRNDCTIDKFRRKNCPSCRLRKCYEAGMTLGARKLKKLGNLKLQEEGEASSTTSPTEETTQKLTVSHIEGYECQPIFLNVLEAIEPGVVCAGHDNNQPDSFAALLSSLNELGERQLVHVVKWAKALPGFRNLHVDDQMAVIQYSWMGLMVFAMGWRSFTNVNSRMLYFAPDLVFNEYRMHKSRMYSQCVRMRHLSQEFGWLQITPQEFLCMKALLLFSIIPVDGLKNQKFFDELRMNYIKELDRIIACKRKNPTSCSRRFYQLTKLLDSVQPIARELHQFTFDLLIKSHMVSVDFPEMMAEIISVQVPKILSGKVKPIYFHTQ
# How it was run: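 MDA-kb2 human breast carcinoma cells carrying an MMTV-luciferase reporter (AR- and GR-responsive) were treated with compounds at 15 concentrations plus 3.0uM final nilutamide for 16hr at 37C without CO2; luminescence was read after ONE-Glo addition.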
# [4] = biological target: Estrogen receptor (Homo sapiens) (UniProt P03372); assay: qHTS assay to identify small molecule agonists of the estrogen receptor alpha (ER-alpha) signaling pathway in the presence of an antagonist (AID 1259383); note: top concentration of the series differs between compounds; nearly all actives have a fitted effect of over 15% in size
# Estrogen receptor (Homo sapiens), sequence (P03372 whole entry, looked up): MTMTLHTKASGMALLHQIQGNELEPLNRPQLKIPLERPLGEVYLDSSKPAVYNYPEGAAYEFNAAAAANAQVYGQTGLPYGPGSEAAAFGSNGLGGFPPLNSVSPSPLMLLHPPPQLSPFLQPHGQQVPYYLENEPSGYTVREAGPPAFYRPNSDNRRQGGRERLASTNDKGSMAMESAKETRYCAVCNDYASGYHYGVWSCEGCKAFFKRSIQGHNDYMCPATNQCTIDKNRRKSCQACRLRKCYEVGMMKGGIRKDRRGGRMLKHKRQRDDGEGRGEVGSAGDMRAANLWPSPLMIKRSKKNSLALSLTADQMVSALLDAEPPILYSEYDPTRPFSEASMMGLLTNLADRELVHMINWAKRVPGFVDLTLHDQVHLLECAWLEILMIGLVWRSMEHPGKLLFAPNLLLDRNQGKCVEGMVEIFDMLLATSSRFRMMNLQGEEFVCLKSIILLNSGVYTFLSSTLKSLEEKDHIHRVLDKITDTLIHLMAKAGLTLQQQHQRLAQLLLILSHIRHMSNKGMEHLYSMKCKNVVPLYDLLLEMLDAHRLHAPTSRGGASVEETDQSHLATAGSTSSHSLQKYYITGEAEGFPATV
# How it was run: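 VM7Luc4E2 cells (endogenous full-length ER-alpha, 4×ERE-luciferase) were precultured 5 days in phenol red-free medium with 10% charcoal-stripped FBS, given 10.0nM ICI-182,780 (final), then treated with compounds at 15 concentrations for 22hr at 37C; luminescence read with ONE-Glo.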
# [5] = qHTS assay to identify small molecule agonists or antagonists of the thyroid stimulating hormone receptor (TSHR) signaling pathway - wild type cell line counter screen (AID 1259384)
# How it was run: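 Wild-type HEK293 cells were plated 18 h at 37 C/5% CO2, pin-dosed with compound plus Ro20-1724 medium, held 30 min at room temperature, then given cAMP-d2 and anti-cAMP-cryptate; fluorescence was read after 1 h. Fifteen concentrations, triplicate.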
# [6] = qHTS assay to identify small molecule agonists of the estrogen receptor alpha (ER-alpha) signaling pathway in the presence of an antagonist - cell viability counter screen (AID 1259386; active = well fitted curve in the direction sought with a large enough effect in the repeat runs; an effect the other way counts as inactive or inconclusive;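 note: cells exposed to compounds for 22 h at 37 °C before the viability read; nearly all actives have a fitted effect of over 30% in size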; note: potency is the fitted concentration of half-maximal effect)
# How it was run: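 VM7Luc4E2 cells (endogenous full-length ER-alpha, 4×ERE-luciferase) were held 5 days in phenol red-free medium with 10% charcoal-stripped FBS, plated, then given 10.0nM ICI-182,780 and compounds at 15 concentrations for 22hr at 37C; viability read by CellTiter-Fluor fluorescence.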
# [7] = biological target: Progesterone receptor (Homo sapiens) (UniProt P06401); assay: qHTS assay to identify small molecule antagonists of the progesterone receptor (PR) signaling pathway (AID 1346795; active = well fitted inhibition curve with a large enough effect in the signal ratio in the repeat runs, not every such curve was filed as active; the % refers to the signal ratio; note: potency is the fitted concentration of half-maximal effect)
# Progesterone receptor (Homo sapiens), sequence (P06401 whole entry, looked up): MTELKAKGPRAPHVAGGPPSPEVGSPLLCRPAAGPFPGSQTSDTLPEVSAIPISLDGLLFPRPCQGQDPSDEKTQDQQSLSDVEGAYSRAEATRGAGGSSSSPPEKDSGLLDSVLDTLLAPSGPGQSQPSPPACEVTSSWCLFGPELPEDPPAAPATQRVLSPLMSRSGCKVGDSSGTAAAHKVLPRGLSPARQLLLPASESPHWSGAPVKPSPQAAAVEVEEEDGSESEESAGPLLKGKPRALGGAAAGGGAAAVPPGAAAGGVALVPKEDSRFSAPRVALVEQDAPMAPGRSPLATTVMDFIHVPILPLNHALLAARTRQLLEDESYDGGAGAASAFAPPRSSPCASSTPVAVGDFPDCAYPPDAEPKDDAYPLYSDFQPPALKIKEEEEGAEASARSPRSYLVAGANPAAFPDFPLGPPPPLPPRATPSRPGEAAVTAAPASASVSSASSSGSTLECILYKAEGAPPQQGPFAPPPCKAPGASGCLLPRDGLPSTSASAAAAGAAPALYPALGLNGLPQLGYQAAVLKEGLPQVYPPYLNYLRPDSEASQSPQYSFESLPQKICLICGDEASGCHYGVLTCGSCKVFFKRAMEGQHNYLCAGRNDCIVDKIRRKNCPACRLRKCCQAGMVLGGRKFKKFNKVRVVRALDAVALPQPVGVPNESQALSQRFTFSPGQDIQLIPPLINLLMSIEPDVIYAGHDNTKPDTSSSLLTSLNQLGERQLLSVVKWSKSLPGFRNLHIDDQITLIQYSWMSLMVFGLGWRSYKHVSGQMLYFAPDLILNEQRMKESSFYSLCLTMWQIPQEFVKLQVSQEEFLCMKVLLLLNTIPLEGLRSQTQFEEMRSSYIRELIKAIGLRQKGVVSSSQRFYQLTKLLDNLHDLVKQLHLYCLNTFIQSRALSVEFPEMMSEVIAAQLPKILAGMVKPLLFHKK
# How it was run: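 Antagonist mode: compounds tested against 1 nM (final) promegestone stimulation in HEK293T cells expressing PR-UAS-bla reporter, 16 hr at 37C, 5% CO2; beta-lactamase activity detected via B/G FRET substrate after 2 hr at room temperature.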
# [8] = biological target: Thyrotropin-releasing hormone receptor (Homo sapiens) (UniProt P34981); assay: qHTS assay to identify small molecule antagonists of the thyrotropin-releasing hormone receptor (TRHR) signaling pathway (AID 1346877; active = well fitted inhibition curve with a large enough effect in the repeat runs, not every such curve was filed as active; note: series mostly up to about 51 µM)
# Thyrotropin-releasing hormone receptor (Homo sapiens), sequence (P34981 whole entry, looked up): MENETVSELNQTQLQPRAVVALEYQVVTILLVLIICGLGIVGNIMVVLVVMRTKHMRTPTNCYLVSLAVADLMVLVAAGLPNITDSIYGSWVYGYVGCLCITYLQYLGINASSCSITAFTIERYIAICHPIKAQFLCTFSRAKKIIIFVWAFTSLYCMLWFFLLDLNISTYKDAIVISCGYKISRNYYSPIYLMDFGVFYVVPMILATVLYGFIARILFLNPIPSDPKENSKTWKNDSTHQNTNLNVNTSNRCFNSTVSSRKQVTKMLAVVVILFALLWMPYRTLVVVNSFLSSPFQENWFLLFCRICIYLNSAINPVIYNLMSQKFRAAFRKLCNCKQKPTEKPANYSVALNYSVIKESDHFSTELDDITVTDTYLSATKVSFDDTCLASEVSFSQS
# How it was run: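 TRHR-expressing HEK293 cells were seeded, cultured 18 h at 37 °C, then loaded with calcium dye for 2 h. Compounds were pre-incubated 5 min at room temperature before 1 nM TRH (final) was added, and kinetic fluorescence was recorded for 3 min.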
# [9] = biological target: Thyrotropin-releasing hormone receptor (Homo sapiens) (UniProt P34981); assay: qHTS assay to identify small molecule agonists of the thyrotropin-releasing hormone receptor (TRHR) signaling pathway (AID 1346891); note: series mostly up to about 58 µM
# How it was run: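 Cells: TRHR-Hek293, seeded and incubated 18 h. Dye loading: 2 h at 37 °C. Compound added from DMSO stock by pin tool. Read-out: kinetic calcium fluorescence over 3 min.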
# [10] = qHTS assay to identify small molecule agonists of the androgen receptor (AR) signaling pathway in the presence of an antagonist - cell viability counter screen (AID 1259379; active = well fitted curve in the direction sought with a large enough effect in the repeat runs; an effect the other way counts as inactive or inconclusive; note: series mostly up to about 92 µM; nearly all actives have a fitted effect of over 25% in size)
# How it was run: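 MDA-kb2 human breast carcinoma cells (stable MMTV-luciferase, AR/GR responsive) were seeded 3,000 cells/well, pre-incubated 5 hr at 37C without CO2, then given 3.0uM nilutamide and compounds at 15 concentrations for 16 hr. Viability was read by CellTiter-Fluor fluorescence.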
# [11] = biological target: Thyrotropin receptor (Homo sapiens) (UniProt P16473); assay: qHTS assay to identify small molecule antagonists of the thyroid stimulating hormone receptor (TSHR) signaling pathway (AID 1259385); note: nearly all actives have a fitted effect of over 20% in size
# Thyrotropin receptor (Homo sapiens), sequence (P16473 whole entry, looked up): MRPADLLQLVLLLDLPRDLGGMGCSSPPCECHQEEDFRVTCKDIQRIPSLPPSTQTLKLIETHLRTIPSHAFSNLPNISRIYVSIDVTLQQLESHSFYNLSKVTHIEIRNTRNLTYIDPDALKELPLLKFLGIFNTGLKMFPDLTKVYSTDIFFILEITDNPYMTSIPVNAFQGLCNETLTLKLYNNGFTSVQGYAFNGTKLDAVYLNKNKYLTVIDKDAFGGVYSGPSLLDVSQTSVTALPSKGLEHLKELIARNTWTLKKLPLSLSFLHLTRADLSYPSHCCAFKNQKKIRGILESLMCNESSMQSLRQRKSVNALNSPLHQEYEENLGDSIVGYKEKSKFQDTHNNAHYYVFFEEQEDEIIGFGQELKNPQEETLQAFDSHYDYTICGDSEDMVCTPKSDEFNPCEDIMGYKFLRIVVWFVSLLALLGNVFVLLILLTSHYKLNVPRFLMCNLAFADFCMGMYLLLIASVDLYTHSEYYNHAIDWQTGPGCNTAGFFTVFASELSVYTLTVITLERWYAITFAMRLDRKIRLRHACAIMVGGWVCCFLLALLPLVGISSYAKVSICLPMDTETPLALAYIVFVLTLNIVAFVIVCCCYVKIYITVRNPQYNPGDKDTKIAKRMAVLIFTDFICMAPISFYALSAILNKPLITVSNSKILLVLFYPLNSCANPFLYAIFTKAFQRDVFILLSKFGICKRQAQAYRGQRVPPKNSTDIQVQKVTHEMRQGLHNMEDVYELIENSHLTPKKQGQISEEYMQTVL
# How it was run: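 TSHR-HEK293 cells were plated and held 18 h at 37C/5% CO2, then given compound plus Ro20-1724 and stimulated with TSH at 1.5 ng/mL final. After 30 min at room temperature, cAMP was detected with cAMP-d2/anti-cAMP-cryptate (1 h) by fluorescence.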
# [12] = qHTS assay to identify small molecule antagonists of the TGF-beta/Smad signaling pathway - cell viability counter screen (AID 1346824; active = well fitted curve in the direction sought with a large enough effect in the repeat runs; an effect the other way counts as inactive or inconclusive; note: nearly all actives have a fitted effect of over 50% in size)
# How it was run: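 SBE-bla HEK 293T cells were plated overnight at 37 C, then given compounds in DMSO plus TGF-beta1 (added as 0.25 ng/mL solution) for 5 hr. After the bla read, CellTiter-Glo was added to the same wells and luminescence read after 30 min at room temperature.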
# [13] = qHTS assay to identify small molecule agonists of the TGF-beta/Smad signaling pathway - cell viability counter screen (AID 1346829; active = well fitted curve in the direction sought with a large enough effect in the repeat runs; an effect the other way counts as inactive or inconclusive; note: nearly all actives have a fitted effect of over 45% in size; note: potency is the fitted concentration of half-maximal effect)
# How it was run: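 Compound-treated SBE-bla HEK 293T cells (5 hr, 37 C) were assessed for viability with CellTiter-Glo in parallel with the reporter read.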
# [14] = qHTS assay to identify small molecule antagonists of the estrogen receptor beta (ER-beta) signaling pathway - cell viability counter screen (AID 1259382; active = well fitted curve in the direction sought with a large enough effect in the repeat runs; an effect the other way counts as inactive or inconclusive; note: nearly all actives have a fitted effect of over 55% in size; note: potency is the fitted concentration of half-maximal effect)
# How it was run: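 ER-beta-UAS-bla HEK293T cells (2,000/well, 2% charcoal-stripped FBS) were pre-incubated 6 hr at 37C, then given compound plus 1nM final 17-beta-estradiol for 16 hr. Viability was read in the same wells by CellTiter-Glo luminescence after 30 min at room temperature.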
# [15] = biological target: Progesterone receptor (Homo sapiens) (UniProt P06401); assay: qHTS assay to identify small molecule agonists of the progesterone receptor (PR) signaling pathway (AID 1346784); note: nearly all actives have a fitted effect of over 30% in size; note: potency is the fitted concentration of half-maximal effect
# How it was run: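 Cells (PR-UAS-bla HEK 293T, GripTite) were plated in assay medium containing 2% charcoal-stripped FBS and incubated 6 hr. Test compounds in DMSO were added for 16 hr at 37C. FRET substrate was then loaded for 2 hr at room temperature before fluorescence reading.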
# [16] = qHTS assay to identify small molecule antagonists of the progesterone receptor (PR) signaling pathway - cell viability counter screen (AID 1346798; active = well fitted curve in the direction sought with a large enough effect in the repeat runs; an effect the other way counts as inactive or inconclusive; note: nearly all actives have a fitted effect of over 50% in size; note: potency is the fitted concentration of half-maximal effect)
# How it was run: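 Counter screen for cytotoxicity: viability of PR-UAS-bla HEK293T cells was measured with CellTiter-Glo luminescence following 16 hr compound exposure in the presence of R5020.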
# [17] = qHTS assay to identify small molecule agonists of the progesterone receptor (PR) signaling pathway - cell viability counter screen (AID 1346799); note: nearly all actives have a fitted effect of over 45% in size; note: potency is the fitted concentration of half-maximal effect
# How it was run: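 Cells (PR-UAS-bla HEK293T) are plated at 3,000/well in 2% charcoal-stripped FBS medium, rested 6 hr, dosed and incubated 16 hr at 37C. CellTiter-Glo is then added and luminescence measured after 30 min at room temperature.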
# [18] = qHTS assay to identify small molecule agonists of the TGF-beta/Smad signaling pathway (AID 1346859; active = well fitted activation curve with a large enough effect in the signal ratio in the repeat runs, not every such curve was filed as active; the % refers to the signal ratio; note: series mostly up to about 77 µM)
# How it was run: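 Reporter line: HEK 293T with stably integrated SBE-controlled beta-lactamase. Compound exposure lasts 5 hr at 37 C and 5% CO2; substrate loading follows for 2 hr at room temperature, with emission read at 460 and 530 nm.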
SMILES,Potency [1],Potency [2],Potency [3],Potency [4],Potency [5],Potency [6],Potency [7],Potency [8],Potency [9],Potency [10],Potency [11],Potency [12],Potency [13],Potency [14],Potency [15],Potency [16],Potency [17],outcome [18]
N#CC(C#N)=NNc1cccc(Cl)c1,1.09 µM (active),15.4 µM (active),inactive,inactive,inactive,21.7 µM (active),13.7 µM (active),inactive,inactive,–,–,–,–,–,–,–,–,–
O=c1[nH]c(Cl)c(Cl)cc1Cl,inactive,–,inactive,–,inactive,inactive,inactive,inactive,inactive,inactive,inactive,inactive,inactive,–,–,–,–,–
CC1CCCC1,inactive,inactive,–,–,inactive,–,inactive,inactive,–,–,–,inactive,–,inactive,53.6 µM (active),inactive,inactive,–
CN=C=O,inactive,inactive,–,–,inactive,inactive,inactive,–,–,–,–,inactive,inactive,inactive,inactive,inactive,inactive,inactive
CCNS(=O)(=O)C(F)(F)C(F)(F)C(F)(F)C(F)(F)C(F)(F)C(F)(F)C(F)(F)C(F)(F)F,32.9 µM (active),23.3 µM (active),inactive,–,inactive,inactive,65.7 µM (active),inactive,inactive,–,inactive,inactive,inactive,inactive,inactive,–,–,–
ClC1=C(Cl)[C@]2(Cl)[C@H]3[C@H]([C@@H]4C=C[C@H]3C4)[C@@]1(Cl)C2(Cl)Cl,inactive,61.1 µM (active),–,inactive,inactive,inactive,21.7 µM (active),inactive,–,–,inactive,inactive,inactive and 49 µM (active),inactive,inactive,inactive,inactive,inactive
O=C1C2(Cl)C3(Cl)C4(Cl)C(Cl)(Cl)C5(Cl)C3(Cl)C1(Cl)C5(Cl)C24Cl (stereo not given),12 µM (active) and 29.3 µM (active),–,13.5 µM (active) and inactive,–,inactive,–,29.3 µM (active),–,–,–,–,inactive,–,–,–,–,–,inactive
C[C@]12Cc3cn[nH]c3C[C@@H]1CC[C@@H]1[C@@H]2CC[C@@]2(C)[C@H]1CC[C@]2(C)O,13.3 µM (active),8.41 µM (active),–,–,inactive,inactive,0.119 µM (active),inactive,inactive,–,–,inactive,inactive,6.68 µM (active),–,18.8 µM (active),18.8 µM (active),–
Clc1cc(Cl)c(-c2cc(Cl)c(Cl)cc2Cl)cc1Cl,inactive,inactive,–,–,inactive,inactive,10.2 µM (active),–,inactive,–,–,inactive,inactive,–,inactive,inactive,inactive,inactive
